In all, about 360,000 compounds went through this assay and about 3,100 (0.86%) were called active. The sample as a whole holds a higher share of actives than the screen did. Values without a mark were called inactive.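 How the source made its calls: active means inhibition or corrected inhibition above about 18%, plus a signal ratio from 0.5 to 1.5 (limit read from the data, passing the limit was not always enough); inactive means the rest.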
These compounds were tested against Neuropilin-1 (Homo sapiens) (UniProt O14786) (assay: NRP-1/CendR peptide interaction modulators – biochemical, fluorescence polarization, uHTS, primary screen (AID 602438)). Details: FAM-RPARPAR peptide binding to NRP-1, fluorescence polarization; at 25 µM; stronger effect = higher value.
Neuropilin-1 (Homo sapiens), sequence (O14786 whole entry, looked up): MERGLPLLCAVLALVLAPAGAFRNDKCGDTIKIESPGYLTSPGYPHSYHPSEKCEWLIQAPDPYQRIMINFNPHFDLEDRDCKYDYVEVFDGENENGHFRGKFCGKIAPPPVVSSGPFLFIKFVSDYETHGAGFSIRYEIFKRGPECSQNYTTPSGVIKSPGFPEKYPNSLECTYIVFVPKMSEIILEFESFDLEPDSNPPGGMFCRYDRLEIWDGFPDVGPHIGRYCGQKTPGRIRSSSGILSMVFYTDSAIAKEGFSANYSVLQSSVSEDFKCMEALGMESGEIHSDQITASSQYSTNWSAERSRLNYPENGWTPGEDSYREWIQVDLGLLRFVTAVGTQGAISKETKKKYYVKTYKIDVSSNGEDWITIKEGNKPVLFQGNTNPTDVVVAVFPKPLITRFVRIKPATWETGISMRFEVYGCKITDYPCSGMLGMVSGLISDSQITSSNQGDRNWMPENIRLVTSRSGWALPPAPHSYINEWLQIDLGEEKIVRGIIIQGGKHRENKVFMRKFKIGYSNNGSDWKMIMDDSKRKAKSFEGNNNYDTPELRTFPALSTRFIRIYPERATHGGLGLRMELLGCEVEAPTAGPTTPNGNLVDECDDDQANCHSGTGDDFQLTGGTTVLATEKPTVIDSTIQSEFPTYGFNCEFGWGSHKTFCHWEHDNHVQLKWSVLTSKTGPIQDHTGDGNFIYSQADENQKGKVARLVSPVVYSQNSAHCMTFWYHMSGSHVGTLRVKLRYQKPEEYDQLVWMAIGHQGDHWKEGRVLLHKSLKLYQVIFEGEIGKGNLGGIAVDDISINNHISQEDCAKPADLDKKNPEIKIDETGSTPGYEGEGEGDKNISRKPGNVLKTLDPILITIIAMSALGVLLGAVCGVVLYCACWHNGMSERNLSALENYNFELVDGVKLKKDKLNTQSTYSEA

Compared with O=C(NCCN1CCOC1=O)C1CCC(=O)N(CCc2ccc(Cl)cc2)C1 (configuration not stated), O=C(NCCCc1ccccc1)C1CCC(=O)N(CCc2ccc(Cl)cc2)C1 (configuration not stated) is higher in inhibition: -0.8% for the first, 8.8% for the second.

Going from CO[C@@H]1CN(C)C(=O)c2cc(NC(=O)Nc3cc(F)ccc3F)ccc2OC[C@H](C)N(C(=O)c2ccccn2)C[C@@H]1C to CC(=O)Nc1ccc(NC(=O)COc2ccccc2C(=O)Nc2cccc(Cl)c2Cl)cc1, the inhibition rises from 2.7% to 4.5%.

Going from COc1ccc(Cl)cc1NC(=O)NC(C)C(C)(C)C (configuration not stated) to COc1ccc(Cl)cc1NC(=O)NCC1CCN(Cc2ccccc2F)CC1, the inhibition rises from -1.8% to -1%.

Compared with Cc1n[nH]c(=O)n1-c1ccc(Oc2ccccc2)cc1, CCCCNC(=O)C1(O)c2ccccc2NC(=O)N1c1ccc(Cl)cc1 (configuration not stated) is lower in inhibition: 20% for the first, 3.9% for the second.

First: CCOc1ccc(CCNC(=O)C2=C(C)C(=O)OC23CCC(C)CC3)cc1OCC (configuration not stated)
Second: Cc1cc(=O)oc2c(C)c(OC(C)C(=O)NC3CCN(Cc4ccccc4)CC3)ccc12 (configuration not stated)
The inhibition of the first is lower: -1.3% for the first, 12.6% for the second.

Compared with CSc1ccccc1NC(=O)c1cc(Cl)sc1Cl, O=C(O)c1ccc(F)c(S(=O)(=O)Nc2ccccc2)c1 is lower in inhibition: -5.4% for the first, -11.7% for the second.

Compared with COc1ccc(CN2C(CC(=O)Nc3cccnc3)c3ccc(C(F)(F)F)cc3S2(=O)=O)cc1 (configuration not stated), COc1ccc(CN2C3CCCC2CC(NC(=O)c2cccc(F)c2)C3)cc1 (configuration not stated) is lower in inhibition: 0.3% for the first, -2.7% for the second.

First: O=C(C[n+]1cc(-c2ccc(Cl)c(Cl)c2)n2c1CCC2)c1cccs1
Second: COC(=O)C1CCN(C(=O)c2ccc3oc(Cc4ccc(Cl)cc4)nc3c2)CC1
The inhibition of the first is lower: -11.8% for the first, 8.2% for the second.

Compared with CCOC(=O)C1(Cc2ccccc2C)CCCN(C(=O)CN2C(=O)CSC2=O)C1 (configuration not stated), CCOC(=O)[C@]12CCC=C1N(Cc1ccccc1)C(=O)[C@H](CC(=O)N1CCCC1)C2 is lower in inhibition: 5.9% for the first, -23.1% for the second.

Going from COc1ccc(CC(=O)OC(C)C(=O)Nc2ccc(S(N)(=O)=O)cc2)cc1 (configuration not stated) to CC1Cc2ccccc2N1CC(=O)Nc1ccc(S(N)(=O)=O)cc1 (configuration not stated), the inhibition rises from -4.6% to 3.7%.

Compared with COC(C[C@@H](O)C[C@H](O)[C@H](C)OCc1ccccc1)OC, COC(C[C@@H](O)C[C@@H](O)[C@H](C)OCc1ccccc1)OC is higher in inhibition: -8.8% for the first, 17.1% for the second.

First: COCCn1c(SCc2nc3cc(OC)c(OC)cc3c(=O)[nH]2)nnc1-c1ccncc1
Second: CCCOc1ccc(/C(O)=C2/C(=O)C(=O)N(CCN(C)C)C2c2ccc(OC)c(OC)c2)cc1 (configuration not stated)
The inhibition of the first is higher: 14.6% for the first, 1.7% for the second.

Compared with NS(=O)(=O)c1ccc(CCNC(=O)c2nc(CS(=O)(=O)c3ccc(Cl)cc3)no2)cc1, CCN(CC)S(=O)(=O)c1ccc2[nH]cc(C(=O)NCCc3ccccc3)c(=O)c2c1 is higher in inhibition: -1.3% for the first, 8.6% for the second.

First: O=C1C=C(NCCNc2c(F)c(F)c(CO)c(F)c2F)CCC1
Second: Cc1cc(C)cc(N(CCC#N)C(=O)CN2C(=O)NC3(CCCC3)C2=O)c1
The inhibition of the first is higher: -0.5% for the first, -5.9% for the second.

First: CC(=O)NC(CC(=O)Nc1nc(-c2ccccc2)c(C(C)=O)s1)c1ccccc1 (configuration not stated)
Second: CC1COc2ccccc2N1S(=O)(=O)c1ccccc1 (configuration not stated)
The inhibition of the first is lower: -4.6% for the first, 8.8% for the second.

Compared with CCN1C(=S)N[C@@H](CCc2ccccc2)[C@H](C(=O)OC)[C@H]1C, CCN1C(=O)N[C@@H](c2ccccc2)[C@H](C(C)=O)[C@H]1C is lower in inhibition: 10.2% for the first, 7.8% for the second.

Compared with CC12COC3(C(=O)Nc4ccc(Cl)cn4)CC1CCC32C (configuration not stated), COc1ccc(NC(=O)c2oc3ccc(S(=O)(=O)N4CCOCC4)cc3c2C)cc1 is higher in inhibition: -0.2% for the first, 13.1% for the second.

Compared with Cc1ccc(OCC(=O)Nc2ccc(C(=O)O)cc2NC(=O)COc2ccc(C)c(C)c2)cc1C, Cc1cc(C(C)(C)C)cc(S(=O)(=O)Nc2ccc(C(=O)O)cc2)c1C is higher in inhibition: 0.7% for the first, 7.7% for the second.

First: COc1ccc(OCC(=O)OCCN(C)C)cc1
Second: COc1ccc(N(CC(=O)NCCSCc2cccc(Cl)c2)S(C)(=O)=O)cc1
The inhibition of the first is higher: 1.6% for the first, -7.7% for the second.

Going from CCCNC(=O)c1cc2c(c(-c3cccc(-c4ccc(C#N)cc4)c3)n1)[C@@H](CCO)N(C(=O)CC)C2 to CCCc1cc(=O)oc2c(C)c(OCC(=O)NCc3ccccn3)ccc12, the inhibition falls from 8.8% to -1%.

Going from O=C(N[C@H]1CC[C@H](CC(=O)N2CCCCC2)O[C@@H]1CO)c1cccc(F)c1 to O=C(C1CCN(CC2CCCCC2)CC1)N1CCCC1, the inhibition rises from -5% to 10.7%.

First: NC(=O)CSc1nnc(-c2cccc(S(=O)(=O)N3CCOCC3)c2)o1
Second: CN(C)/C(=N\OC(=O)c1ccccc1)c1nonc1N
The inhibition of the first is lower: -9.5% for the first, 2% for the second.

Going from C[C@@H]1ON(C)[C@H]2C[C@H]3c4cc(N5CCN(C)CC5)ccc4CCN3C(=O)[C@@H]12 to COc1cccc(C2/C(=C(/O)c3ccc(F)cc3)C(=O)C(=O)N2CCN(C)C)c1 (configuration not stated), the inhibition falls from 4.7% to 4%.

With Cc1cc(CNC(=O)C2CCC(=O)N(CCc3ccc(Cl)cc3)C2)no1 (configuration not stated) the inhibition was 28.7% (active).
With COc1ccc(Cl)cc1NC(=O)C(C)N1CCc2ccccc21 (configuration not stated) the inhibition was 23.1% (active).
For CN(C)S(=O)(=O)Oc1ccccc1C(=O)Nc1ccccc1Cl, the inhibition was 50.6% (active).
COc1ccc(CN2[C@@H](CC(=O)O)c3cc(F)ccc3S2(=O)=O)cc1 was tested, and the inhibition was 26.2% (active).
With COC(C[C@@H](O)[C@H](C)[C@H](O)COCc1ccccc1)OC the inhibition was 18.6% (active).
For COCCN1C(=O)N[C@@H](CCc2ccccc2)[C@H](C(C)=O)[C@H]1C, the inhibition was 23.7% (active).
COc1ccc(C(=O)COC(=O)COc2ccc(C)c(C)c2)cc1 was tested, and the inhibition was 33.9% (active).
With CCCc1cc(=O)oc2c(C)c(OC(C)C(=O)NCC(O)c3ccccc3)ccc12 (configuration not stated) the inhibition was 22.4% (active).
In the case of Cc1ccc(C(=O)Nc2ccccc2-c2ccccc2)cc1S(=O)(=O)Nc1ccccc1, the inhibition is reported as 29.8% (active).
With Cc1noc(C)c1CSc1nc2cc(S(=O)(=O)N3CCOCC3)ccc2o1 the inhibition was 21.4% (active).
In the case of C=CCOc1ccc(C2/C(=C(\O)c3c(C)[nH]c(C(=O)OC)c3C)C(=O)C(=O)N2CCN(C)C)cc1 (configuration not stated), the inhibition is reported as 29.5% (active).

— PubChem BioAssay AID602438 (Sanford-Burnham Center for Chemical Genomics, 2012)
